Growth data for nine compounds are collected here from PubChem BioAssay (NCI).

The panel holds about 83,000 compounds, 20% with a hit somewhere; the sample as a whole holds those more often.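 Assay: single dose, 48 h. Readout: percent growth (0 = no net growth; negative = cell death). Active: <10.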 A number with no mark means an inactive call. Calls of active or inactive are those of the source.

Assay in all cases: NCI-60 one-dose screen, 48 h (100 = growth as untreated, 0 = no growth, -100 = all killed)
Conditions in all cases: 10 µM unless noted

Assay [1] concerns RPMI-8226 leukemia.
Assay [2] concerns OVCAR-8 ovarian.
Assay [3] relates to OVCAR-5 ovarian.
In assay [4] the test system is OVCAR-4 ovarian.
The subject of assay [5] is SK-OV-3 ovarian.
Assay [6] has as its system IGROV1 ovarian.
For assay [7], the system named is HS 578T breast.
Assay [8] deals with NCI/ADR-RES ovarian.
In assay [9] the test system is T-47D breast.
Assay [10] deals with BT-549 breast.
Assay [11] relates to MDA-MB-435 melanoma.
Assay [12] relates to SW-620 colon.
The test system of assay [13] is MCF7 breast.
The test system of assay [14] is HCT-116 colon.
For assay [15], the system named is HCC-2998 colon.
Assay [16] deals with KM12 colon.

Take `COc1cc2c3c(n(CCCN4CCCC4)c(=O)c2cc1OC)-c1cc2c(cc1C3=O)OCO2`: the growth in assay [1] was -41.2% (active); in assay [2], -65.3% (active); in assay [3], -73.1% (active); in assay [4], -59.2% (active); in [5], 53.7%; in assay [6], -70.9% (active). The growth in assay [7] was 88.6%; in assay [8] it was -39.6% (active); in [9] it was 78.3%; in assay [10] it was 82.3%; in assay [11], -12.5% (active); in [12], -63.1% (active). In addition, the growth is -71.7% (active) in assay [13], -84% (active) in assay [14], 42.2% in [15] and -23.4% (active) in assay [16].

As to `CCOC(=O)Nc1cccc(-n2cnc3cc(-c4ccc(O)cc4)ccc32)c1`, the growth in assay [1] is 20.2%; in assay [2], 21.8%; in assay [3] it was 41.1%; in assay [4] it was 56%; in assay [5], 34%; in assay [6], 32.3%. Further, the growth in [7] is 16%; in assay [8], 7.05% (active); in assay [9], 12.8%; in assay [10], 39.3%; in [11], -16% (active); in assay [12], 25.5%. The growth in assay [13] was 18.2%; in [14], 10.3%; in assay [15] it was 30.2%; in [16], 3.22% (active).

With `COc1ccc2c(c1)c(-c1nn3c(=O)cc(-c4ccccc4)nc3s1)cn2C`, the growth in assay [1] was 57.5%; in assay [2], 51%; in assay [3], 66%; in assay [4], 67.4%; in [5], 49.6%; in [6], 54.3%. Further, the growth in assay [7] is 27%; in [8] it was 27.8%; in assay [9], 16%; in [10], 49.8%; in assay [11], -23.8% (active); in assay [12], 28.1%. The growth in assay [13] is 18.9%; in assay [14] it was 22.7%; in assay [15] it was 75.2%; in [16], 44.7%.

As to `CN1CCN(c2ccc(C(=O)/C=C/c3ccc(Cl)c(C(F)(F)F)c3)cc2)CC1`, the growth in assay [1] is 3.06% (active); in assay [2] it was 55%; in assay [3], 79.7%; in assay [4], 66%; in [5] it was 105%; in [6], 78.1%. Also, the growth in assay [7] was 87.3%; in assay [8], 64.4%; in [9], 29.6%; in assay [10] it was 109%; in assay [11], 13.7%; in [12] it was 1.29% (active). For the same compound, the growth in assay [13] was 7.85% (active); in [14], 16.1%; in assay [15] it was 33.7%; in assay [16], 27.3%.

On to `Cc1ccc(-c2cc(-c3ccc(N(C)C)cc3)n3c(n2)nc2ccccc23)cc1`, for which the growth was 36.2% in [1]; 54.2% in assay [2]; 109% in assay [3]; 60.9% in assay [4]; 81.3% in [5]; 86.2% in assay [6]. Also, the growth in assay [7] was 83%; in assay [8], 56.7%; in assay [9], 6.32% (active); in assay [10] it was 82.2%; in assay [11] it was 65.3%; in assay [12], 80.1%. In addition, the growth in assay [13] was 59.2%; in [14], 39.4%; in assay [15], 80.3%; in [16], 78.4%.

For `Clc1ccc(-c2nc3ccc(/C(=N\N=C\c4ccccc4)c4ccccc4)cc3[nH]2)cc1`, the growth was 54.6% in [1]; 85.6% in assay [2]; 85.6% in assay [3]; 77.8% in assay [4]; 90.7% in [5]; 104% in [6]. The growth was 99.9% in [7]; 87.8% in [8]; 70.7% in assay [9]; 92.5% in assay [10]; 88.9% in assay [11]; 91.2% in assay [12]. The growth in assay [14] was 84.5%; in assay [15], 103%; in assay [16], 82.3%.

Regarding `Nc1nc(N)c2c(n1)NC(c1ccccc1)CC(c1ccc(Nc3nc(NCCO)nc(Nc4ccc(Cl)cc4)n3)cc1)=N2` (stereo not drawn), the growth in assay [1] was -56.2% (active); in assay [2], -20% (active); in assay [3] it was 111%; in [4], 57.2%; in assay [5], 116%; in assay [6], 64.3%. The growth in [7] is 79.9%; in assay [8] it was 48.4%; in assay [9], 62.1%; in assay [10] it was 79.3%; in [11], 41.8%; in assay [12] it was -83.3% (active). Also, the growth in assay [13] is -71.3% (active); in assay [14], -92.7% (active); in [15], 68.9%; in assay [16], 47%.

For the compound `COc1ccc(C2CC(c3ccc(Nc4nc(NCCO)nc(Nc5ccc(Cl)cc5)n4)cc3)=Nc3c(N)nc(N)nc3N2)cc1` (stereo not drawn), the growth was -4.52% (active) in [1]; 40% in assay [2]; 121% in [3]; 66.9% in [4]; 112% in assay [5]; 74% in assay [6]. The growth was 94.9% in [7]; 76% in assay [8]; 72.1% in [9]; 77.5% in [10]; 74.9% in assay [11]; 41.2% in [12]. The growth in assay [13] is -71.8% (active); in [14], -80.3% (active); in assay [15], 93.5%; in assay [16], 55.4%.

On to `COc1ccc2c(c1)oc1c3[nH]c4ccccc4c3c3c(c21)C(=O)N(O)C3=O`, for which the growth was 28% in assay [1]; 48.4% in [2]; 110% in assay [3]; 77.9% in assay [4]; 39.1% in assay [5]; 41.2% in assay [6]. The growth in [7] is 77.9%; in [8], 59.6%; in assay [9], 10.8%; in assay [10], 40.9%; in [11], 53.2%; in assay [12], 34.3%. Also, the growth in assay [13] is 15.7%; in assay [14], 21.5%; in assay [15], 84.7%; in [16], 48%.
